Compound activity as filed in PubChem.
STAT3 blocker – reduces IL-6 driven STAT3 reporter signal. U3A cells, IL-6 STAT3-luciferase reporter, luminescence; host cell line lacks STAT1. inhibition, % at 5.5 µM. 0.89% of 190,000 active;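 active = inhibition above the mean inhibition across all screened compounds plus 3 SD, cut at about 44% in these data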
PPC-1+TRAIL kill – compounds killing PPC-1 cancer cells with TRAIL present (potentiator screen, no TRAIL-free arm); cell killing (% activity), % at 4 µM or 5 µM; PPC-1 cells + TRAIL, ATPLite viability luminescence; 0.41% of 220,000 active; AID 1443;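 active = cell killing above 50% in the first pass at 4 µM, then a duplicate retest at 5 µM averaging 50% or more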
STAT1 blocker – reduces IFN-gamma driven STAT1 reporter signal | NIH 3T3 STAT1-luciferase reporter, luminescence | inhibition, % at 5.5 µM | 0.35% of 200,000 active;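 active = inhibition above a set limit, the mean inhibition across all tested compounds plus 3 SD, cut at about 34% in these data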
Platelet DG rel – modulates dense granule release in human platelets. human platelet-rich plasma, SFLLRN dense granule ATP release, luminescence. inhibition, %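 (compounds screened at 7.5 µM in platelet-rich plasma)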. 0.22% of 300,000 active;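 active = mean replicate score, as percent of positive control, at or above 50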
TRAIL sens C8 – caspase-8 TRAIL sensitization; NB7+C8 cells + TRAIL, ATPlite viability luminescence; inhibition (viability loss, TRAIL sensitization), % at 10 µM; 1% of 360,000 active; AID 624354;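 active = compounds causing at least 50% loss of cell viability in the single-dose screen, relative to plate controls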
Hits are given with their value; - = inactive; . = no result shown. This is a sample that favours compounds with a hit; in the whole collection about 1.6% have one here.

SMILES	STAT3 blocker	PPC-1+TRAIL kill	STAT1 blocker	Platelet DG rel	TRAIL sens C8
COC1=C(N)C(=O)c2nc(C)ccc2C1=O	.	.	.	.	91
O=C1c2ccccc2NC(c2ccc3c(c2)OCCO3)N1c1ccc2c(c1)OCCO2 (centres undefined)	-	-	-	-	64
Cc1nc(NC(=S)NC(=O)c2ccccc2)sc1C	.	-	.	-	63
CCCOc1cccc(-c2cc(C(=O)NNC(=S)NCC)c3ccccc3n2)c1	-	-	-	-	-
O=C(CCCN1C(=O)/C(=C\c2ccccc2)SC1=S)Nc1ccc(O)cc1	-	.	-	-	-
O=C(NC(=S)N1CCN(c2ccc([N+](=O)[O-])cc2)CC1)c1ccccc1F	-	53	-	-	-
N#Cc1ccccc1C[C@H](N)C(=O)NC[C@H]1O[C@@H](n2cnc3c(N)ncnc32)[C@H](O)[C@@H]1O	.	.	.	.	-
COc1ccc(Cl)cc1NC(=S)N1CCN(S(C)(=O)=O)CC1	.	-	.	-	-
CC(C)NC(=O)c1ccc(COc2ccc(C(C)(C)C)cc2)o1	.	.	.	-	-
COc1ccc(/C=N/n2c(C)nc3ccccc3c2=O)cc1OC	.	.	.	-	-
O=c1[nH]c(/C=C/c2ccc(Br)cc2)nc2ccccc12	.	.	.	-	78
COC(=O)[C@]12CCCCC=C1N(Cc1ccc(Cl)cc1Cl)C(=O)[C@H](CC(=O)N1CCOCC1)C2	.	.	.	.	-
CC1(C(=O)Nc2ccc3[nH]ncc3c2)CCN1C(=O)Cc1ccc(-c2ccccc2)cc1 (centres undefined)	.	.	.	.	-
O=C1NC[C@H](CCCCN2CCN(CC3CCCCC3)C(=O)C2=O)N(CC2CCCCC2)C1=O	.	.	.	.	-
COc1ccc(C(=O)Nc2cccc(/C=C/c3nc4ccccc4c(=O)[nH]3)c2)cc1	.	-	.	-	76
COc1ccc(Oc2c(Cl)cnn(-c3ccc(C)cc3)c2=O)cc1	-	-	-	-	61
O=C(Nc1ccc(NC(=O)C2CC2)cc1)c1ccco1	.	.	.	-	55
Cc1oc2c(c1C(=O)c1ccc(Cl)cc1)C(=O)C(=O)c1ccccc1-2	-	-	-	-	94
CCN(CC(=O)Nc1ccc(NC(C)=O)cc1)C(=O)CSc1ncnc2sc(C)c(C)c12	.	.	.	-	-
CC(=O)Nc1cc(-c2cccc(C(=O)NCCN(C)C)c2)cn2c(-c3cccc(C(F)(F)F)c3)cnc12	.	.	.	.	65
Cc1ccc(C(=O)c2coc3c2C(=O)C(=O)c2ccccc2-3)cc1	-	-	-	-	-
CCOc1ccccc1C(=O)Nc1c[nH]c(=O)[nH]c1=O	.	.	.	88	-
COc1cc(C(=O)Oc2c(CN3CCOCC3)cc(Cl)c3cccnc23)cc(OC)c1OC	-	-	-	-	-
CCc1nc2ccc(C(=O)N(C)CCN(C)C)cn2c1N(C)CCC(C)C	.	.	.	.	-
O=C1C=C(Nc2cccnc2)c2ccccc2C1=O	.	.	.	.	70
SMILES	STAT3 blocker	PPC-1+TRAIL kill	STAT1 blocker	Platelet DG rel	TRAIL sens C8
C=CC[n+]1c(-c2ccc(OC)cc2)csc1NNC(=O)Nc1ccccc1	-	-	-	-	-
CN1CCN(C(=O)c2ccc(-c3cnc4cccnn34)cc2)CC1	.	.	.	.	-
Cc1ccc(S(=O)(=O)/N=C(\N)Nc2nc(C)c3ccc(C)cc3n2)cc1	-	-	-	-	-
COc1ccccc1-c1nnc(-c2ccc(N3CCOCC3)cc2)o1	-	-	-	-	-
O=C(c1ccco1)n1c(=S)nc2ccccn21	-	-	-	-	-
CCN(c1ccccc1)S(=O)(=O)c1ccc(NC(=O)c2nc(S(C)(=O)=O)ncc2Cl)cc1	.	.	.	-	91
COc1ccc(-c2cc(C(=O)Nc3cccc(O)c3)no2)cc1	.	.	.	-	73
CC(C)c1ccc(NC(=O)Nc2nc(C(N)C3CCCCC3)cs2)cc1 (centres undefined)	.	.	.	.	88
Cc1cc(N(C)C)ccc1N=Nc1ccc2ncccc2c1	.	-	.	-	-
CCc1nc(N)nc(N)c1-c1ccc(Cl)cc1	-	-	-	-	81
O=C(C1CC(=O)N(c2ccc3c(c2)OCCO3)C1)N1CCCC(C(F)(F)F)C1 (centres undefined)	.	.	.	-	-
COc1cccc(NC(=O)CN(C)C(=O)Cc2c(C)nc3ccccc3c2C)c1	.	.	.	.	-
COc1ccc(C(=O)Oc2c(CN3CCOCC3)cc(Cl)c3cccnc23)cc1	-	-	-	-	-
Cc1cc(/C=N/n2cnnc2)c(C)n1-c1ccc(OCc2ccc(Cl)cc2Cl)cc1	61	-	40	-	-
CC(C)(C)c1ccc(C(=O)Nc2cnccn2)cc1	-	-	-	-	75
Cc1ncsc1C(=O)Nc1nc2c(s1)CCCC2	-	-	-	61	-
COc1ccc(C2CC(c3c(O)cc(C)oc3=O)=NCCS2)c(OC)c1 (centres undefined)	-	-	-	.	78
O=C(Nc1cnn(C23CC4CC(CC(C4)C2)C3)c1)c1cnn2c(C(F)(F)F)cc(-c3ccco3)nc12	-	-	-	-	64
CCC(/C=C1\Sc2ccc(OC)cc2N1CCO)=C\c1sc2ccc(OC)cc2[n+]1CCO	-	-	-	.	-
O=C(c1ccoc1)N1CCN(c2cc(-c3ccncc3)nc3cc(-c4cccc(Cl)c4)nn23)CC1	.	.	.	.	-
COc1ccc(CC(=O)Nc2nc(OCC(F)(F)F)cnc2-c2ccc(Cl)cc2Cl)cc1	.	.	.	.	-
COc1cccc(-c2cccc(NC(=O)C3CCN(CCCn4cccn4)CC3)c2)c1	.	.	.	.	-
Cc1cc(N)n2nc(-c3ccccc3)cc2n1	-	68	-	-	77
COc1ccc(-c2nsc(SCC(=O)Nc3cc(C)on3)n2)cc1	-	-	-	-	-
C(=N\N=C\c1ccccn1)/c1ccccn1	.	.	.	-	-
SMILES	STAT3 blocker	PPC-1+TRAIL kill	STAT1 blocker	Platelet DG rel	TRAIL sens C8
O=C(Oc1c(CN2CCOCC2)cc(Cl)c2cccnc12)c1cccs1	-	-	-	-	52
C=CCOC(=O)Nc1snnc1C	-	-	-	-	-
COc1ccccc1N(CC(=O)N/N=C/c1c(O)ccc2ccccc12)S(C)(=O)=O	-	-	-	-	52.0
COc1ccc(C=Cc2ccc3ccccc3n2)c(OC)c1	.	.	.	.	70
[O-][N+](=C(c1ccccc1)c1ccccc1)c1ccccc1	.	.	.	.	-
O=C(N/N=C/c1ccccc1O)c1cccc(C(F)(F)F)c1	-	52	-	-	-
CCOC(=O)C1(Cc2cccc(OC)c2)CCN(CC=C(C)C)CC1	-	-	-	57	-
COc1ccc(N=Nc2cc(OC)c(N)cc2OC)cc1	.	.	.	.	-
Cc1c(/C(O)=C2/C(=O)C(=O)N(CCN3CCOCC3)C2c2ccccn2)cnn1-c1ccccc1 (centres undefined)	88	-	90	-	-
COC(=O)c1sc(NC(=S)NC(=O)c2cccc(C)c2)nc1C	-	-	-	-	51
O=C(Nc1nc2c(s1)CN(Cc1ccccc1)CC2)C1CCC1	-	-	-	-	-
CN1CCc2c(sc(NC(=O)c3ccc([N+](=O)[O-])o3)c2C(N)=O)C1	.	.	.	-	59.9
CCc1nc(N)nc(N)c1-c1ccc(NCCN)c([N+](=O)[O-])c1	.	.	.	.	79
CCCCCC(=O)Nc1ccc(S(=O)(=O)NC2=NCCCCC2)cc1	.	.	.	.	-
CCCc1ccc(-c2cc(C(=O)NN3CCOCC3)c3ccccc3n2)cc1	-	-	-	-	-
